Assay: EMT-state selective cytotoxicity in co-culture – imaging, PC-3E GFP, TEM4-18 mCherry, primary screen (AID 1345086);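 also: cells exposed to compound for 72 h before imaging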
Settings: PC-3E GFP / TEM4-18 mCherry co-culture, imaging cell counts; measured here: mesenchymal TEM4-18 mCherry cell survival; at 1 µM

SMILES | normalised cell number
COC(=O)CC1C(C)(C)C(OC(C)=O)[C@@H]2[C@@H](OC(C)=O)[C@]34O[C@@]2(O)C1(C)C3CC[C@]1(C)C4=CC(=O)O[C@H]1c1ccoc1 (some centres undefined) | 0.95
O=C(NCC1O[C@@H](OC2C(NC(=O)c3ccccc3)C[C@@H](NC(=O)c3ccccc3)[C@H](OC3OC(COS(=O)(=O)O)[C@@H](OS(=O)(=O)O)[C@H](NC(=O)c4ccccc4)[C@H]3OS(=O)(=O)O)[C@H]2OS(=O)(=O)O)[C@H](OS(=O)(=O)O)[C@@H](OS(=O)(=O)O)C1OS(=O)(=O)O)c1ccccc1 (some centres undefined) | 1.16
COC(=O)c1c[nH]c2c(OC)c(F)c(F)cc2c1=O | 1.21
COc1cc2c(c3oc4ccccc4c(=O)c13)[C@@H]1C=CO[C@@H]1O2 | 0.4

From PubChem BioAssay
